Tests used:
Experiment in all cases: PBM binding z-score (relative to random genomic background probes); higher = stronger binding; sequences stand for … in GC…GCGATTGACAGCGTAGAATGAAGG
[1] = system: RARb homodimer (NR concentration 270 nM)
How it was run: (§1)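 Custom Agilent 4×180K protein-binding microarrays carried double-stranded probes, each with a 34-nt variable region. These regions held direct-repeat seeds, single-nucleotide variants, half-site ablations and random human genomic background sequences. Ligand-free nuclear receptor dimers were incubated on the arrays for 1 h, antibodies against each partner (one per run) detected binding, and scanned fluorescence was regression-normalized. Binding z-scores take the random background probes as reference.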

[2] = system: RARg:RXRa (NR concentration 270 nM, RXRa partner concentration 90 nM)
How it was run: as §1

[3] = system: RARg homodimer (NR concentration 270 nM)
How it was run: as §1

[4] = system: RXRa DBDmut IVT, anti-RXR (DBD mutation: RXRa K156A/R161A, NR concentration 90 nM)
How it was run: as §1

[5] = system: RXRa homodimer (NR concentration 180 nM)
How it was run: as §1

[6] = system: THRa:RXRa (NR concentration 90 nM, RXRa partner concentration 90 nM)
How it was run: as §1

[7] = system: THRa homodimer (NR concentration 90 nM)
How it was run: as §1

[8] = system: VDR homodimer (NR concentration 270 nM)
How it was run: as §1

Sequence | PBM binding z-score [1] | PBM binding z-score [2] | PBM binding z-score [3] | PBM binding z-score [4] | PBM binding z-score [5] | PBM binding z-score [6] | PBM binding z-score [7] | PBM binding z-score [8]
ACAGACAGGTGATGAAGGTAACTGAGGCTATCAT | 0.244 | 0.321 | 0.603 | -0.383 | 0.305 | 1.33 | -0.0787 | -0.259
CCTTACGGGTCACTGACAGGTTATAGTATTTGGA | 3.11 | 5.61 | 4.34 | 1.85 | 5.18 | 3.04 | 0.562 | 1.17
CAAACTAGGCCAAAGGTCAAAGTCGAGCCAACCA | 4.89 | 6.83 | 5.59 | 1.38 | 7.49 | 3.93 | 0.417 | 1.61
TCTTGTAGATCAGCAGGTTAAGAAGGCTGGCCAA | 0.175 | 0.0178 | -0.229 | 0.672 | 0.428 | 0.192 | -0.361 | -0.0588
TCGAGTAGGTTAGACGGGGCATTCAGCCAACATA | 0.538 | 0.307 | 0.0787 | 0.0493 | 0.305 | 0.812 | -0.51 | -0.0872
TCATATAGGTAAAAGGTGAAAATCGGTGTGGTAA | 1.58 | 2.04 | 0.775 | 1.69 | 3.08 | 1.56 | 0.242 | 0.627
TCTTGTAGATCAGCATGTTAAGAAAGCTGGCCAA | -0.787 | -0.255 | -0.411 | 0.518 | -0.151 | -0.548 | -0.975 | -0.468
TCTTGTAGATCAAAGGCTAAGAAAGCCGAAGCCT | -0.521 | -0.216 | -0.29 | 0.467 | 0.315 | -0.446 | -0.464 | -0.345
CGTCAAGGTTCAACTAAGGTAACGTAAAGCACGC | 2.36 | 3.57 | 2.98 | 4.42 | 3.53 | 5.38 | 1.72 | 3.36
GTACCAAGGTGAATAGGACGTTGATGAGTAGGCG | 0.539 | 0.543 | 0.959 | -0.489 | 0.542 | 1.24 | 0.345 | 0.0653
GCGACTGGGGCATCAGCACGTTACCATAACTTAA | 0.000503 | 0.0207 | 0.311 | 0.239 | 0.0852 | -0.219 | -0.089 | -0.335
CCGACTGGGGCAAAGGATACCATACTCAGTACGA | 0.263 | 0.271 | 0.572 | -0.0232 | 0.075 | -0.155 | -0.322 | -0.406
CCTACTGGGCCATTCAGGGGTCATTGATCATATG | 3.95 | 4.69 | 3 | 0.56 | 5.5 | 3.31 | 0.962 | 4.05
ACTAGTTGGTCAGCTGAGGTCAGACACAATTCGG | 3.88 | 2.85 | 3.57 | 0.548 | 2.51 | 4.56 | 3.42 | 1.76
GCTGCTAGGTCAACTGATTGTCAGCTAAAGCTCG | 3.35 | 4.28 | 4.95 | 1.3 | 2.55 | 2.89 | 0.691 | 0.00113
ATCGAAAGATCGAGGTGAGTATAGAGAAAGGGAA | -0.0948 | 0.227 | 0.358 | -0.896 | 0.294 | 0.955 | 0.245 | -0.151
AGTCAAACTTCATCTAGGTAACGTAAGATATGCT | -0.47 | -0.19 | 0.544 | 0.281 | 0.109 | 0.484 | 0.329 | -0.372
CGTAAAAGTTCAACTAAGGTAACGTAAAGCACGC | 3.88 | 5.28 | 6.11 | 4.41 | 4.42 | 5.35 | 1.75 | 3.84
AGAATGAGGTTAAGATCAAGGAAACAGAATACAT | 0.789 | 2.02 | 1.57 | 1.13 | 2.68 | 2.39 | 0.555 | 0.551

Sequence | PBM binding z-score [1] | PBM binding z-score [2] | PBM binding z-score [3] | PBM binding z-score [4] | PBM binding z-score [5] | PBM binding z-score [6] | PBM binding z-score [7] | PBM binding z-score [8]
CAAACGAGGGCATGAGTTGATAGCAAATGCCGAT | 0.782 | 1.53 | 1.79 | 2.13 | 1.29 | 1.56 | -0.234 | 1.62
ACTATTCGTTGAGACGAGGGCAACCGATAGGTTG | 1.26 | 0.489 | 0.81 | 0.393 | 0.523 | 1.33 | 0.648 | 0.643
ATCGAAAGGGCGAAGGTGAGTATACCCACCCGAA | 1.17 | 1.63 | 1.2 | -0.634 | 1.59 | 0.3 | -0.75 | -0.263
GCTTTCGGGTCAAAGGTTATAGCATGAATAGAAT | 3.37 | 7.01 | 5.04 | 2.52 | 9.55 | 4.61 | 2.14 | 2.16
AATACAGGGTCGTCGTAGGCCAGAGTACGCACAG | 1.42 | 2.13 | 1.29 | 1.76 | 2.81 | 3.4 | 0.245 | 1.78
TAGCCTAGGTCATGGTCCAGTATACCACGCGAAC | 3.04 | 3.96 | 4.28 | 0.681 | 3.51 | 3.39 | 1.75 | 0.777
ATCTCTAGGTAACCAAGTTCCGTGAATGCCGAAC | -0.23 | 0.14 | 0.215 | 0.0901 | 0.217 | 0.694 | 0.462 | -0.111
CGCCAAAGTTCAAGGTAACGTAACAGAAAGCAGC | 4.05 | 5.2 | 5.94 | 4.68 | 4.57 | 2.96 | 1.28 | 3.03
AGAACGAGGGCAATGAGTTGATAGTACGGGTGGC | 1.2 | 1.3 | 1.61 | 2.24 | 0.933 | 0.88 | -0.483 | 3.56
TGAATGAGGTTATAAGATGAGGGAACGTTGCAAA | 0.278 | 1.31 | 1.12 | 0.817 | 1.76 | 1.77 | 0.282 | 0.388
GCATATAGGTAATACAAGGTGAAAGGCCGATTGT | 1.08 | 0.593 | 0.747 | 0.113 | 0.895 | 4.07 | 0.753 | 0.114
AGAATCAGGTTATACGTAGATCAGGGAAGAAAGT | 0.65 | 0.789 | 0.919 | 0.474 | 0.757 | 1.17 | 0.768 | 0.381
ATCTCTAGGTAAATATAGTTCAGTGAATGCAAAT | 1.1 | 1.03 | 1.14 | 0.551 | 0.623 | 1.05 | 0.0877 | 1.2
GGAACGAGGGCAAAGTTGATAGAATCTGTCGACG | 1.19 | 2.18 | 1.77 | 2.54 | 2.06 | 1.39 | -0.286 | 1.42
CCTACTGGGCCAAGGTCATTGATCAGTCAAAGCA | 3.43 | 3.59 | 2.83 | 1.19 | 3.08 | 3.49 | 2.36 | 2.15
ATCTCTAGGTAAGACTAAGTTCAGTGAAGAACGC | 1.85 | 0.933 | 0.697 | 0.96 | 0.46 | 1.34 | 0.876 | 2.25
TCGAGTAGGTTGCCAATGGGGCATTCAGCTTTCT | -0.36 | -0.509 | -0.841 | 0.244 | -0.482 | -0.51 | -0.951 | -0.846
TCGAGTAGGTTACCAGTGGGGCATTCAGCTTTCT | 0.636 | 1.06 | 0.275 | 0.241 | 0.437 | 0.157 | -0.534 | -0.388
CCTAGTGGGCCAAAAAGGTCATTGATGCCGATAA | 4.28 | 4.7 | 4.5 | 0.794 | 4.79 | 2.71 | 0.434 | 2.66

Sequence | PBM binding z-score [1] | PBM binding z-score [2] | PBM binding z-score [3] | PBM binding z-score [4] | PBM binding z-score [5] | PBM binding z-score [6] | PBM binding z-score [7] | PBM binding z-score [8]
CCACGGAGGACAGAAGGTCAGAGCTGTCCGCTTT | 3.73 | 3.62 | 3.48 | 0.42 | 2.22 | 2.44 | 0.0793 | 0.236
CCTATTGGGCCAAAAAGGTCATTGATGCCGATAA | 4.34 | 4.44 | 4.07 | 0.773 | 4.53 | 3.25 | 0.389 | 2.18
CGAACTAGGTCCTCCAGGACAGTGAATACATTGA | -0.151 | 0.0122 | 0.149 | 0.211 | 0.00298 | 1.41 | 0.816 | -0.221
ACTCGGAGAACAAAGGTCAGAGCTACGCCAGTGA | 4.39 | 4.46 | 3.88 | 0.505 | 4.55 | 2.76 | 0.0239 | 0.553
TCTCGGAGGACACGAAAGGTCGGAGCTCGACATC | 2.87 | 2.45 | 2.91 | 1.02 | 1.66 | 2.7 | 0.464 | 0.287
CGAACTAGGTCATCCAGGACAGTGAATACATTGA | 3.06 | 4.04 | 4.85 | 2.52 | 2.79 | 3.59 | 1.84 | 1.96
TCTCGGAGGACACGAACGGTCAGAGCTCGACATC | 1.89 | 1.02 | 2.34 | 0.557 | 0.138 | 1.44 | 0.357 | -0.389
CCAGACAGGTGAGAAGGTAACCCAGCCTCGATTA | 0.888 | 0.695 | 0.557 | -0.131 | 0.558 | 0.444 | 0.455 | -0.253
GTACCAAGCTGAATAGGTCGTTGATGAGTAGGCG | 0.0267 | -0.0216 | 0.164 | -0.0938 | 0.371 | -0.0665 | -0.873 | -0.43
CCTACTGGGCCATCAGGTCATTGAAATCAACGTT | 2.46 | 1.85 | 2.14 | 0.155 | 1.18 | 3.07 | 2.88 | 1.02
CCTAGTTGGTCAAGGTCACACAAGCTATAGGTAC | 4.53 | 4.81 | 4.89 | 2.26 | 4.88 | 4.19 | 3.83 | 3.72
AGTCAAAGTTCATCCAGGTAACGTAAGATATGCT | 3.81 | 5.56 | 5.81 | 4.61 | 4.49 | 3.57 | 0.915 | 5.17
CCGAGTAGGTTATAGGGCATTCAGGCAACGGTGA | 1.33 | 0.821 | 0.848 | 0.485 | 1.19 | 0.932 | 0.256 | 0.435
TCATACAGGTGAAGGTAACTCAGGTACGCAGTCG | 0.9 | 0.872 | 0.925 | 1.33 | 1.42 | 1.67 | 0.594 | 0.668
TCTAGAAGGCCAGAGGGTCACTCAAGAGGTACGG | 3.16 | 3.17 | 2.72 | 0.844 | 3.03 | 1.75 | -0.0793 | 0.435
TTACCAAGGTGAATGTCGTTGATCCCTCTGTAGA | 0.851 | 0.459 | 0.367 | 0.1 | 0.711 | 1.82 | 0.923 | -0.448
ATCGAAAAGTCGAGGTGAGTATAGAGAAAGGGAA | 0.0212 | 0.371 | 0.476 | -0.67 | 0.323 | 1.17 | 0.201 | -0.198
TCTGCTAGGTCAACGATGGTCAGCTAGTCTGCTA | 3.54 | 3.9 | 4.61 | 0.638 | 2.5 | 3.16 | 0.617 | -0.544

— the supplement of paper PMC6555819
